Data as given in PubChem BioAssay (EPA / NIEHS).
“And” between values parts separate entries of the source, which are not always exact repeats. Identical values can stand only once. Records with an inconclusive call do not appear. Some structures have more than one record in an assay (separate samples or runs), and their calls can disagree. The source made the active and inactive calls. Rule for the calls, unless noted: active = hit-call score of the fitted dose curve at least 0.9, where 1 is the maximum; inactive = score below 0.9.

Assays:
[1] = biological target: human Vitamin D Receptor (VDR), VDR (gene 7421) (UniProt P11473); assay: ATG_VDR_TRANS: Attagene TRANS-FACTORIAL HepG2 Assay for human Vitamin D Receptor (VDR) (AID 2283022; active = hit-call score of the fitted dose curve at least 0.9, where 1 is the maximum)
How it was run: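 HepG2 cells were transiently transfected with multiple GAL4-UAS reporter units, so signal reflects exogenous chimeric receptor-Gal4 activity. After 24 h compound exposure, reporter mRNA was measured by RT-PCR, fluorescent labelling and capillary electrophoresis, fitted for gain of signal versus DMSO.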

[2] = read-out: Monokine induced gamma interferon (MIG), CXCL9 (gene 4283); assay: BSK_3C_MIG: BioMAP Diversity Plus: 3C Assay for Monokine induced gamma interferon (MIG) Biomarker Activity (AID 2283021); conditions: primary human endothelial cells (HUVEC); actives raise or lower the signal
How it was run: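 HUVEC, 3C system; 24 h chemical exposure; MIG by ELISA; bidirectional fit vs DMSO baseline.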

[3] = read-out: Matrix Metallopeptidase 1 (MMP1), MMP1 (gene 4312); assay: BSK_BE3C_MMP1: BioMAP Diversity Plus: BE3C Assay for Matrix Metallopeptidase 1 (MMP1) Biomarker Activity (AID 2283024); conditions: primary human bronchial epithelial cells; actives raise or lower the signal
How it was run: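 ELISA read-out of MMP1 in human lung bronchial epithelial primary cultures, 24 h post-dose; bidirectional curve fit vs DMSO baseline, gain or loss of signal scored.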

[4] = BSK_3C_Vis: BioMAP Diversity Plus: 3C Assay for Morphology Visualization (AID 2283025); conditions: primary human endothelial cells (HUVEC);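 note: fitted both ways so gain or loss versus DMSO counts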
How it was run: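 HUVEC, 3C system; light microscopy of morphology at 24 h post-dose. Bidirectional fit vs DMSO baseline. Secondary readout, background-control function.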

[5] = read-out: Pselectin, SELP (gene 6403); assay: BSK_4H_Pselectin: BioMAP Diversity Plus: 4H Assay for Pselectin Biomarker Activity (AID 2283026); conditions: primary human endothelial cells (HUVEC); actives raise or lower the signal
How it was run: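 HUVEC, 24 h chemical exposure; P-selectin read by ELISA. Bidirectional curve fit vs DMSO baseline; gain or loss of signal scored.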

[6] = BSK_4H_SRB: Viability Assessment in the BioMAP Diversity Plus: 4H Assay (AID 2283027); conditions: primary human endothelial cells (HUVEC);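 note: cells exposed to compound for 24 h before staining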
How it was run: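 Cytotoxicity readout: sulforhodamine B (0.1%) staining of total protein after 10% TCA fixation, measured at 560 nm in human umbilical vein endothelium at 24 h. DMSO set the baseline; fitting was bidirectional.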

[7] = BSK_BE3C_SRB: Viability Assessment in the BioMAP Diversity Plus: BE3C Assay (AID 2283028); conditions: primary human bronchial epithelial cells;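 for AC50: fitted both ways so AC50 may mark signal gain or loss versus DMSO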
How it was run: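 Human primary bronchial epithelial cells were exposed to test chemicals for 24 h. Total protein in parallel cultures was then measured by staining with 0.1% sulforhodamine B after 10% TCA fixation, with absorbance read at 560 nm. Activity was fitted bidirectionally against DMSO.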

[8] = read-out: Thrombomodulin, THBD (gene 7056); assay: BSK_3C_Thrombomodulin: BioMAP Diversity Plus: 3C Assay for Thrombomodulin Biomarker Activity (AID 2283029); conditions: primary human endothelial cells (HUVEC); actives raise or lower the signal
How it was run: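 HUVEC, 3C conditions; compound 24 h; thrombomodulin by ELISA; bidirectional curve fit vs DMSO baseline; parallel SRB total-protein staining for cytotoxicity.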

[9] = read-out: Urokinase-type plasminogen activator receptor (uPAR), PLAUR (gene 5329); assay: BSK_4H_uPAR: BioMAP Diversity Plus: 4H Assay for Urokinase-type plasminogen activator receptor (uPAR) Biomarker Activity (AID 2283030); conditions: primary human endothelial cells (HUVEC); actives raise or lower the signal
How it was run: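 Primary human umbilical vein endothelial cells were exposed to chemical for 24 h before cell-surface uPAR was quantified by ELISA. Activity was fitted bidirectionally against the DMSO negative control baseline.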

[10] = read-out: Vascular endothelial growth factor receptor 2 (Homo sapiens) (UniProt P35968); assay: BSK_4H_VEGFRII: BioMAP Diversity Plus: 4H Assay for Vascular endothelial growth factor receptor 2 (VEGFR2) Biomarker Activity (AID 2283031); conditions: primary human endothelial cells (HUVEC); actives raise or lower the signal;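 for AC50: cell-surface VEGFR2 protein level quantified by ELISA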
How it was run: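 Primary human umbilical vein endothelial cells in the BioMAP 4H system were dosed with test chemical, and 24 h later VEGFRII was measured by ELISA. Activity was fitted bidirectionally against DMSO as negative control and baseline.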

[11] = read-out: Human Leukocyte Antigen - DR isotype (HLADR), HLA-DRA (gene 3122); assay: BSK_BE3C_HLADR: BioMAP Diversity Plus: BE3C Assay for Human Leukocyte Antigen - DR isotype (HLADR) Biomarker Activity (AID 2283032); conditions: primary human bronchial epithelial cells; actives raise or lower the signal
How it was run: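 Primary human bronchial epithelial cells (BE3C); 24 h chemical exposure; HLA-DR by ELISA; bidirectional curve fit vs DMSO baseline.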

[12] = read-out: Vascular cell adhesion molecule 1 (VCAM1), VCAM1 (gene 7412); assay: BSK_4H_VCAM1: BioMAP Diversity Plus: 4H Assay for Vascular cell adhesion molecule 1 (VCAM1) Biomarker Activity (AID 2283033); conditions: primary human endothelial cells (HUVEC); actives raise or lower the signal
How it was run: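 HUVEC, 24 h post-dose; VCAM-1 by ELISA. Bidirectional curve fit vs DMSO baseline. Parallel SRB total-protein stain (0.1% SRB after 10% TCA fixation, 560 nm) for cytotoxicity.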

[13] = read-out: Interferon-gamma inducible Protein 10 (IP10), CXCL10 (gene 3627); assay: BSK_BE3C_IP10: BioMAP Diversity Plus: BE3C Assay for Interferon-gamma inducible Protein 10 (IP10) Biomarker Activity (AID 2283034); conditions: primary human bronchial epithelial cells; actives raise or lower the signal
How it was run: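 ELISA readout of IP-10 in BE3C system: primary human bronchial epithelial cells, 24 h post-dosing; bidirectional curve fit vs DMSO baseline.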

[14] = read-out: Transforming growth factor beta 1 (TGFb1), TGFB1 (gene 7040); assay: BSK_BE3C_TGFb1: BioMAP Diversity Plus: BE3C Assay for Transforming growth factor beta 1 (TGFb1) Biomarker Activity (AID 2283036); conditions: primary human bronchial epithelial cells; actives raise or lower the signal
How it was run: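 Read-out: ELISA for TGF-b1 in primary human bronchial epithelial cultures, 24 h post-dose. Bidirectional curve fitting vs DMSO control; gain or loss of signal both scored.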

[15] = read-out: Plasminogen activator inhibitor-1 (PAI1), SERPINE1 (gene 5054); assay: BSK_BE3C_PAI1: BioMAP Diversity Plus: BE3C Assay for Plasminogen activator inhibitor-1 (PAI1) Biomarker Activity (AID 2283037); conditions: primary human bronchial epithelial cells; actives raise or lower the signal
How it was run: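 ELISA read-out of PAI-1 from human bronchial epithelial primary cells, 24 h post-dosing; bidirectional curve fit vs DMSO baseline, gain or loss of signal scored.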

[16] = read-out: urokinase plasminogen activator (uPA), PLAU (gene 5328); assay: BSK_BE3C_uPA: BioMAP Diversity Plus: BE3C Assay for urokinase plasminogen activator (uPA) Biomarker Activity (AID 2283038); conditions: primary human bronchial epithelial cells; actives raise or lower the signal
How it was run: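 Human primary bronchial epithelial cells were exposed to chemical for 24 h, then uPA levels were measured by ELISA. Responses were fitted bidirectionally against DMSO as negative control and baseline. Parallel SRB staining of total protein gauged overt cytotoxicity.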

[17] = read-out: Urokinase-type plasminogen activator receptor (uPAR), PLAUR (gene 5329); assay: BSK_BE3C_uPAR: BioMAP Diversity Plus: BE3C Assay for Urokinase-type plasminogen activator receptor (uPAR) Biomarker Activity (AID 2283039); conditions: primary human bronchial epithelial cells; actives raise or lower the signal
How it was run: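 ELISA readout of uPAR on human lung primary bronchial epithelial cells, 24 h post-dosing. Bidirectional curve fit relative to DMSO vehicle baseline; gain or loss of signal both scored.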

[18] = read-out: Interleukin-6 (IL6), IL6 (gene 3569); assay: BSK_CASM3C_IL6: BioMAP Diversity Plus: CASM3C Assay for Interleukin-6 (IL6) Biomarker Activity for (AID 2283040); conditions: primary human coronary artery smooth muscle cells; actives raise or lower the signal
[19] = BSK_3C_SRB: Viability Assessment in the BioMAP Diversity Plus: 3C Assay (AID 2283023); conditions: primary human endothelial cells (HUVEC);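 note: fitted both ways against DMSO so a hit may be signal rise or drop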
How it was run: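 Primary human umbilical vein endothelial cells in the 3C system were read 24 h after compound dosing. Total protein was stained with 0.1% sulforhodamine B after 10% TCA fixation and read at 560 nm, with bidirectional fitting against DMSO as baseline.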

Measured: AC50

Chain of human Vitamin D Receptor (VDR), VDR (gene 7421) (P11473 whole entry, looked up, the tested form may be a part): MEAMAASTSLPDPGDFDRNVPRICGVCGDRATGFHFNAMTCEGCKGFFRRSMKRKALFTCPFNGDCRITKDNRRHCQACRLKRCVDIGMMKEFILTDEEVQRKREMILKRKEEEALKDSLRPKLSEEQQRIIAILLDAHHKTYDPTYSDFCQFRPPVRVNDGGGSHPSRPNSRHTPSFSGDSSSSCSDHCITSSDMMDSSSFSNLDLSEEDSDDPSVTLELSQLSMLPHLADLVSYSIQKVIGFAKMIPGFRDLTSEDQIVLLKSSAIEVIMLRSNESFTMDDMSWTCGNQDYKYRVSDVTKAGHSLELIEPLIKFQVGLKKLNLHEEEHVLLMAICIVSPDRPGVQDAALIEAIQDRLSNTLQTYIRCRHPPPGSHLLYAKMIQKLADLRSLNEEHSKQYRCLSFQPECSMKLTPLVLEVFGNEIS

CC=O
inactive: [1]

Nc1ccc(O)c(C(=O)O)c1
inactive: [1]

FC(OC(F)(F)C(F)(F)C(F)(F)F)C(F)(F)F (configuration not stated)
inactive: [1]

NC(C(F)(F)F)C(F)(F)F
inactive: [1]

CCCCCCCCCCCCOS(=O)(=O)O
active: [7] 32.6 µM | [11] 26.2 µM | [13] 12.5 µM | [14] 28.7 µM | [15] 33.3 µM | [16] 31.6 µM | [17] 32.8 µM
inactive: [2] | [3] | [4] | [5] | [6] | [8] | [9] | [10] | [12] | [18]

O=C1c2ccccc2C(=O)c2c(O)c(O)cc(O)c21
inactive: [1]

CCCCCCCCC(C)=O
inactive: [1]

Oc1cc2ccccc2cc1O
inactive: [2] | [19] | [4] | [5] | [6] | [7] | [8] | [9] | [10] | [11] | [12] | [13] | [14] | [15] | [16] | [17] | [18]

CC(=O)Nc1ccc(O)cc1
inactive: [2] | [19] | [4] | [5] | [6] | [7] | [8] | [9] | [10] | [11] | [12] | [13] | [14] | [15] | [16] | [17] | [18]

CCC(C)c1nccnc1OC (configuration not stated)
inactive: [1]

Cn1sccc1=O
inactive: [1]

CCCCCCCCCCCC
inactive: [2] | [3] | [5] | [6] | [7] | [8] | [9] | [10] | [16] | [17] | [18]
active: [19] 31.1 µM and 30.4 µM | [8] 36.5 µM | [10] 28 µM | [11] 5.83 µM and 5.29 µM | [12] 33.4 µM and 32.1 µM | [13] 7.03 µM and 6.14 µM | [15] 9.17 µM and 6.53 µM
